BoNT-A LC inh2 = BoNT A light chain protease inhibition; multiplex microsphere protease substrate cleavage, flow cytometry; inhibition, % at 10 µM; actives 0.17% (n = 360,000); further: plate controls were buffer without enzyme for full effect and enzyme alone for no effect
Anthrax LF inh2 = anthrax lethal factor protease inhibition | multiplex microsphere protease cleavage assay, LF | inhibition, % at 10 µM | actives 0.12% (n = 360,000) | AID 588501; further: plate controls were buffer without enzyme for full effect and enzyme alone for no effect
Target sequence (P15917 whole entry, looked up): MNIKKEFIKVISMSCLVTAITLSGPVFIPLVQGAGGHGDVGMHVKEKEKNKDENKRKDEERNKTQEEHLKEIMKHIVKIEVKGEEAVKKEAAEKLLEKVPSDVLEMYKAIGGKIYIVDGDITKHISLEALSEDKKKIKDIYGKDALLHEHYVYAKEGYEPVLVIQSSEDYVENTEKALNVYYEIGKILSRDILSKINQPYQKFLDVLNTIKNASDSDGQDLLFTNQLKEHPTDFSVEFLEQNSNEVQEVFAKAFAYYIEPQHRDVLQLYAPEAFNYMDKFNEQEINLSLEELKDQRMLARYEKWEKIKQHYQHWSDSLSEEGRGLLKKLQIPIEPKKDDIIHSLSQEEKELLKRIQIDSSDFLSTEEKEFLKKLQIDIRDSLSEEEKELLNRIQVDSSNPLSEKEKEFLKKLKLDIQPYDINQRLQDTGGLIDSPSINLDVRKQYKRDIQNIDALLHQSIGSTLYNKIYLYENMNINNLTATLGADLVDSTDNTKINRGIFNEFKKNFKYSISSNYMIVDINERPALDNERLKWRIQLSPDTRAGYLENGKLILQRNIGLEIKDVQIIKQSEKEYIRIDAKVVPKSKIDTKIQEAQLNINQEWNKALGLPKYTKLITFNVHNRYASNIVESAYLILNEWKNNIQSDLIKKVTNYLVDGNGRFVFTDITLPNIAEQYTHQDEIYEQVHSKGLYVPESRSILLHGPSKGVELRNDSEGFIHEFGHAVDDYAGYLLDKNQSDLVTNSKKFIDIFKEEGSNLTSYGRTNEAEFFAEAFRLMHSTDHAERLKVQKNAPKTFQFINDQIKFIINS
Bead autofluor = compound fluorescence in toxin protease inhibitor counterscreen | fluorescence intensity (concentration not given with the values) | AID 624483 | actives 3.1% (n = 360,000) | compound autofluorescence counterscreen, microsphere flow cytometry; hits give high values; in the data active means fluorescence intensity above about 16000; inconclusive means no clear call, values can overlap the other calls
PriA SSB inh = blocks PriA binding to SSB C-terminal tail. AlphaScreen SSBct-PriA binding, biotinylated peptide. inhibition, % at 33 µM. actives 0.6% (n = 430,000). AID 1272365; in the data active means inhibition mostly above about 37%, no sharp cut-off; inactive means mostly below about 20%;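 further: plate controls were negative control peptide for no effect and reference peptide for full effect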
BoNT F protease = blocks Botulinum neurotoxin F light chain protease. Multiplex microsphere protease cleavage assay, flow cytometry. inhibition, % at 10 µM. actives 0.22% (n = 360,000); in the data active means inhibition above about 35%, passing the limit was not always enough; inconclusive means no clear call, values can overlap the other calls; further: plate controls were buffer without enzyme for full effect and enzyme alone for no effect
Numbers without * were called inactive; u = inconclusive; x = not tested or not shown; ! = repeats disagree. Compounds with a hit are over-represented: about 3.1% of the library has one in this group of screens. Unless noted, no stated cut-off is given here; in the data, active means inhibition above about 30%; inconclusive means no clear call, values can overlap the other calls; inactive means below that.

SMILES | BoNT-A LC inh2 | Anthrax LF inh2 | Bead autofluor | PriA SSB inh | BoNT F protease
COc1cc(C(=O)Nc2ccc(N3CCCS3(=O)=O)cc2)c([N+](=O)[O-])cc1OC | -50 | -12 | 18232* | 5 | -85
Cn1c2ccccc2c2nnc(SC3CCOC3=O)nc21 (stereo unspecified) | 0 | 0 | 23365* | -2 | 0
COc1ccc(C2C(C(=O)O)CC(=O)N2C2CCCCC2)cc1 (stereo unspecified) | u | 1 | 20476* | -10 | 2
CCOc1ccc(S(=O)(=O)Nc2ccccc2SC)cc1 | -2 | -4 | 24042* | -11 | -4
O=C(CSc1nnc(-c2ccco2)o1)Nc1nc(-c2ccccc2)cs1 | x | x | x | -2 | x
O=C(Oc1ccccc1C(=O)N1CCOCC1)c1ccc(Br)cc1 | u | 1 | 20205* | -6 | 0
Cc1ccc(C)c(NC(=O)C2CCC(C)(C(=O)O)C2(C)C)c1 (stereo unspecified) | -4 | -1 | 24078* | 0 | -6
O=S(=O)(c1ccc(Cl)c(F)c1)N1CCC(c2nc(-c3ccncc3)no2)CC1 | -3 | -4 | 21243* | -11 | -3
C(=NN1CCN(C2c3ccccc3-c3ccccc32)CC1)c1ccncc1 | x | x | x | -9 | x
O=C(COc1ccc(Br)cc1CO)Nc1ccccc1 | 0 | 0 | 10580 | -14 | -1
O=C(Nc1ccc2c(c1)OCO2)c1cc2ncc(Br)cn2n1 | 0 | 0 | 2539 | 0 | -10
COc1ccccc1NC(=O)c1cccs1 | 0 | -2 | 16647* | -17 | -3
N#CCCCSc1ncccc1-c1nc2ccccc2[nH]1 | 2 | -5 | 19935* | 11 | 1
CCN(CC)c1ccc([C@H]2[C@@H]3CCCC[C@]3(O)CCN2CC(=O)NCc2ccco2)cc1 | 1 | 0 | 4721 | 12 | -9
COc1ccc(OC)c(-c2cc(C(=O)NCCCn3ccnc3)no2)c1 | -3 | -7 | 24152* | 17 | -4
CCOc1nc(-c2ccccc2)ccc1-c1noc(-c2ccncc2)n1 | 0 | 0 | 8342 | -13 | 13
Cn1c(CN2CCCCC2)nc2cc(NC(=O)c3ccccc3Cl)ccc21 | -2 | -2 | 20760* | -8 | -4
CCOC(=O)c1c(NC(=O)c2cccc(Br)c2)sc(C)c1C | x | x | x | -12 | x
C/[N+]([O-])=C\c1ccc2ccc3cccnc3c2n1 | x | x | x | 154* | x
N#Cc1nc(-c2ccco2)oc1N1CCc2ccccc2C1 | 1 | -2 | 8511 | 43* | -4
CC(=O)n1nc(-c2ccc(Cl)cc2)nc1NCc1ccco1 | -3 | -1 | 21596* | -13 | -5
CCOc1ccc(-c2onc(C(F)(F)F)c2-c2ccc(OC)c(OC)c2)c(O)c1 | x | x | x | 2 | x
O=C(Cc1ccccc1F)N1CCN(c2ccc(-c3ccccn3)nn2)CC1 | x | x | x | 34 | x
CCOc1ccccc1C(=O)Nc1cnn(Cc2ccc(F)cc2)c1 | 0 | -8 | 7786 | -18 | -8
Cc1nc2oc3c(NCc4ccccc4)ncnc3c2c2c1COC(C)(C)C2 | -3 | -10 | 9519 | -4 | -13
SMILES | BoNT-A LC inh2 | Anthrax LF inh2 | Bead autofluor | PriA SSB inh | BoNT F protease
c1ccc(Cc2nnc3sc(-c4ccncc4)nn23)cc1 | -1 | -1 | 23785* | -6 | 0
O=S(=O)(NCCc1ccoc1)c1ccccc1OC(F)(F)F | x | x | x | 2 | x
Cc1cc(-c2csc(NC(=O)c3cc4ccccc4o3)n2)c(C)n1C | 0 | 7 | 23885* | 2 | -3
CCc1ccc(S(=O)(=O)NCC2CCN(C(=O)c3cccnc3)CC2)s1 | x | x | x | -19 | x
CCN(CC)S(=O)(=O)c1ccc(C(=O)Nc2c3c(nn2C(C)(C)C)CS(=O)(=O)C3)cc1 | 0 | -1 | 23143* | -14 | 0
CCCc1nc2cc(CC(=O)OC)ccc2o1 | -3 | 0 | 24068* | -18 | -2
CCOC(=O)c1cnc(-n2[nH]c(C)cc2=O)[nH]c1=O | -2 | -8 | 4579 | 93* | -9
Cc1cc(C(=O)NC(C)C2CCCO2)cs1 (stereo unspecified) | u | -1 | 16328* | 1 | -3
CC(C)(C)OC(=O)C[C@H]1C/C=C/C[C@H](CC(=O)N(CCO)Cc2ccccc2)C(=O)N2CCC[C@H]2COC1=O | x | x | x | -3 | x
COc1ccc2nc(-c3ccc(F)c(NC(=O)c4ccc5ccccc5c4)c3)cn2n1 | x | x | x | -7 | x
COC(=O)c1ccc(CSc2nnc(-c3cccnc3)o2)o1 | x | x | x | -11 | x
COc1cc(NC(=O)N[C@@H](CCSC)C(=O)O)cc(OC)c1 | -1 | -5 | 4524 | 0 | -3
O=C(c1ccc(F)cc1)N(CCCn1ccnc1)c1nc2c(F)cccc2s1 | x | x | x | 18 | x
Cc1ccc(C(=O)Nc2nnc(CC(C)C)s2)cc1C | x | x | x | 0 | x
COc1ccc(OC)c(-c2cc(C(=O)Nc3cc(C)n(Cc4ccc(Cl)cc4)n3)no2)c1 | -2 | -7 | 23480* | 6 | -3
CC(=O)Nc1nnc(/C=C/c2cccc([N+](=O)[O-])c2)s1 | 0 | -2 | 4252 | 2 | 63*
CN(C)c1nccnc1O[C@H]1CCCN(C(=O)c2cccs2)C1 | x | x | x | -5 | x
NC(=O)c1ccc(-c2ncc(-c3ccccc3)o2)cc1 | 6 | -2 | 18854* | -2 | 6
O=C(CSc1nc2ccccc2s1)N/N=C/c1ccco1 | -1 | -2 | 2121 | x | -18
CCCN1CCCc2cc(CCNC(=O)OC)ccc21 | x | x | x | 64* | x
CC12CN(C(=O)c3ccc(Cl)cc3)C3(C#N)CC1CCC23C (stereo unspecified) | u | -1 | 22214* | -18 | -12
CCOC(=O)C1CCCN(Cc2ccccc2OCC)C1 (stereo unspecified) | 3 | -4 | 19086* | 1 | 0
O=C(O)CCc1ccc(-c2ccccc2)n1CC1CCCO1 (stereo unspecified) | -1 | -2 | 4790 | -9 | 5
COc1cccc(N(C(=O)Cn2nnc(-c3ccc(C)cc3)n2)C(C(=O)NC(C)(C)C)c2c[nH]c3ccccc23)c1 (stereo unspecified) | -2 | -8 | 23333* | 20 | -9
COC(=O)Cc1ccc(NC(=O)c2ccc(C)c(C)c2)cc1 | -2 | -1 | 24555* | -17 | 0
SMILES | BoNT-A LC inh2 | Anthrax LF inh2 | Bead autofluor | PriA SSB inh | BoNT F protease
O=C(CSc1ccc(-c2ccccn2)nn1)Nc1ccccc1F | x | x | x | 84* | x
COc1cccc(C(=O)Nc2ccc3c(c2)C(=O)N(CCC(=O)O)C3=O)c1 | u | -1 | 20871* | -28 | 0
CCc1nc(C)cc(N)c1OCc1ccccc1 | -2 | -1 | 17332* | -7 | 1
Cn1c(CS(=O)Cc2c(Cl)cccc2Cl)nnc1SCc1c(Cl)cccc1Cl (stereo unspecified) | -1 | -2 | 16613* | -2 | -1
CCOC(=O)C1CCCN(C(=O)c2cn(C)c3ccc(S(=O)(=O)N4CCCC4)cc3c2=O)C1 (stereo unspecified) | u | 0 | 21667* | -7 | 4
Cc1ccc(S(=O)(=O)N(C)c2ccccc2)cc1 | 0 | -1 | 3796 | -8 | 2
C#CCn1c(S(=O)(=O)Cc2ccccc2Cl)nc(-c2ccccc2)c1-c1ccccc1 | -1 | -4 | 11876 | -13 | -14
COc1ccc(S(=O)(=O)NCc2ccnc(-c3cccs3)c2)cc1C(N)=O | x | x | x | 14 | x
CC(C)(Oc1ccc(Cl)cc1)C(=O)Nc1cnc(-n2cccn2)nc1 | x | x | x | -12 | x
Cc1nc(SC(C(=O)c2ccccc2)c2ccccc2)n[nH]1 (stereo unspecified) | 4 | 0 | 20864* | -10 | 5
Cn1cccc1C(CNC(=O)c1ccc2ccccc2c1)N1CCCC1 (stereo unspecified) | x | x | x | 22* | x
